# Laboratory results: paper PMC5540273 (PLoS ONE, 2017)
# How the values were obtained:
# Conditions in all cases: concentration: 1 μM, replicates: in singlicate; n = 1
# EPHA1 = system: EPHA1
# EPHA2 = system: EPHA2
# EPHA3 = system: EPHA3
# EPHA4 = system: EPHA4
# EPHA5 = system: EPHA5
# EPHA6 = system: EPHA6
# EPHA7 = system: EPHA7
# EPHA8 = system: EPHA8
# EPHB1 = system: EPHB1
# EPHB2 = system: EPHB2
# EPHB3 = system: EPHB3
# EPHB4 = system: EPHB4
# EPHB6 = system: EPHB6
# ERBB2 = system: ERBB2
# ERBB3 = system: ERBB3
# ERBB4 = system: ERBB4
# ERK1 = system: T1, ERK1
# T1 construct: gene MAPK3
# ERK2 = system: T2, ERK2
# T2 construct: gene MAPK1
# ERK3 = system: T3, ERK3
# T3 construct: gene MAPK6
# ERK4 = system: T4, ERK4
# T4 construct: gene MAPK4
# 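Also: KINOMEscan kinase panel screen.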
SMILES,%Inh (EPHA1) [%],%Inh (EPHA2) [%],%Inh (EPHA3) [%],%Inh (EPHA4) [%],%Inh (EPHA5) [%],%Inh (EPHA6) [%],%Inh (EPHA7) [%],%Inh (EPHA8) [%],%Inh (EPHB1) [%],%Inh (EPHB2) [%],%Inh (EPHB3) [%],%Inh (EPHB4) [%],%Inh (EPHB6) [%],%Inh (ERBB2) [%],%Inh (ERBB3) [%],%Inh (ERBB4) [%],%Inh (ERK1) [%],%Inh (ERK2) [%],%Inh (ERK3) [%],%Inh (ERK4) [%]
COC(=O)c1c(-c2ccccc2)c2cc(C)ccc2c(=O)n1Cc1ccccc1,0,0,14,61,0,75,0,0,0,2,45,1,0,5,0,0,0,9,0,0
Nc1nc(-c2ccccc2F)c(-c2ccnc3ccccc23)s1 [GW560459],0,0,0,0,0,0,0,0,34,0,0,1,0,71,0,36,10,0,0,0
COc1cc(Nc2nccc(N3CCC(NC(=O)C(C)c4ccc(Cl)cc4)C3)n2)cc(OC)c1OC (stereo not drawn) [GSK1379757],4,23,0,22,0,18,2,14,0,0,23,11,94.7,61,0,26,0,0,5,12
Cn1c(=O)c(F)c(Nc2ccc(I)cc2F)c2c(=O)n(OC[C@H](O)CO)cnc21,36,15,0,16,5,12,14,19,20,34,17,32,0,0,41,3,0,8,9,7
CCC(=O)c1c(-c2ccccc2)c2cc(Cl)ccc2c(=O)n1Cc1cc(C(=O)NC2CC2)n(C)n1,4,3,8,26,0,38,11,4,7,4,20,23,25,9,4,0,0,10,0,5
CCS(=O)c1ccc(-c2coc3ccc(-c4nnc(C)o4)cc23)cc1 (stereo not drawn),5,13,4,0,4,12,0,0,0,0,0,9,3,8,3,9,0,13,0,0
Cc1nn2c(=O)cc(N3CCOCC3)nc2n1Cc1cccc(Cl)c1Cl [GSK2342769],10,10,0,21,0,18,0,6,0,0,16,16,0,0,0,0,0,0,0,5
COc1cc(OC)cc(-c2cc3cnc(N)nc3nc2NC(=O)NC(C)(C)C)c1,28,0,0,0,0,0,0,0,0,0,0,0,24,4,0,4,0,0,0,4
COc1cc(Nc2ccnc3ccc(C(F)(F)F)cc23)cc(OC)c1OC [GW577382],61,35,27,14,2,0,10,75,10,26,14,20,49,16,30,23,0,5,0,1
O=c1cc(N2CCOCC2)nc2n(Cc3ccc(F)c(Cl)c3)ccn12 [GSK2297099],12,0,18,3,0,0,6,6,7,0,8,15,5,0,0,24,0,0,0,25
COc1cccc(C2=C(N(C)c3ccccc3)C(=O)NC2=O)c1 [SB-334865],0,4,0,16,0,0,5,7,18,14,3,0,11,41,0,0,7,0,0,46
O=C(NCc1cccs1)c1cc(C(=O)c2c(Cl)cccc2Cl)c[nH]1 [GW823670],0,0,1,4,0,0,0,4,4,0,0,0,0,0,0,20,0,5,0,0
COc1cc(Nc2nccc(N3CCC(NC(=O)C4COc5ccccc5O4)C3)n2)cc(OC)c1OC (stereo not drawn) [GSK1379761],1,17,1,2,0,0,0,5,6,8,0,7,93.9,50,37,30,0,0,5,15
CCC(=O)c1c(-c2ccccc2)c2cc(Cl)ccc2c(=O)n1Cc1cc(S(C)(=O)=O)n(CCC(C)(C)O)n1,0,22,4,17,11,34,10,12,6,18,9,0,21,0,7,20,12,32,14,14
COc1cc2ncn(-c3cc(OCc4ccc(S(C)(=O)=O)cc4)c(C(N)=O)s3)c2cc1OC [GW869979],0,0,7,0,0,0,22,17,9,9,0,0,38,0,11,0,10,2,6,0
Nc1nccc2scc(-c3ccc4c(c3)CCN4C(=O)Cc3ccccc3)c12 [GSK2576924],9,6,38,4,0,2,4,15,0,14,4,22,88,31,0,8,0,0,0,33
FC(F)(F)c1ccc(-c2ncn(CCCN3CCOCC3)c2-c2ccncc2)cc1 [SB-217780],6,5,0,12,0,7,0,0,0,0,0,9,18,16,0,47,0,0,7,0
COc1cc2ncn(-c3cc(OCCCc4ccccc4)c(C(N)=O)s3)c2cc1OC [GSK205189],0,0,0,3,1,5,5,17,4,0,0,6,39,12,0,0,5,3,0,0
COc1cc2nccc(Nc3ccc(OCc4ccc(NC(C)=O)cc4)cc3)c2cc1OC.Cl [GW440135],19,16,0,13,0,16,5,5,6,0,32,19,19,31,40,9,0,0,5,0
O=C(Nc1n[nH]c2nc(-c3ccccc3)c(Cl)cc12)C1CC1 [SB-734909],19,24,17,8,0,13,17,21,0,0,7,15,48,6,32,0,0,0,0,0
Nc1nc(N)c2nc(-c3ccccc3)[nH]c2n1 [SKF-12778],12,20,3,17,3,8,3,4,18,10,0,13,39,22,4,0,7,5,6,0
Cc1nc(N(C)[C@H]2CN(C(=O)CC#N)CC[C@H]2C)c2cc[nH]c2n1,0,0,28,20,2,0,10,12,8,0,6,9,19,7,0,0,8,13,5,19
CCc1ccc(-c2ccc3c(c2)-c2nn(C)cc2S(=O)(=O)N3C)cc1,4,25,0,0,0,0,0,0,0,0,0,0,12,2,24,0,3,0,0,0
COC(=O)c1c(-c2ccccc2)c2cc(Br)ccc2c(=O)n1Cc1ccc(S(C)(=O)=O)cc1,0,22,0,33,16,45,24,23,14,21,30,18,34,55,6,13,1,38,4,3
O=C(NCCNc1ccnc(Nc2ccc(F)cc2)n1)Nc1ccc2c(c1)OCO2 [GSK1379882],15,0,0,0,0,0,0,0,18,0,0,0,38,9,10,7,0,0,9,22
COc1ccc(-c2coc3ccc(-c4nnc(SCc5cccc(C#N)c5)o4)cc23)cc1,7,3,2,25,21,26,0,0,0,5,6,0,0,14,0,0,0,26,0,0
COc1cccc(-n2cnc3c(N)ncnc32)c1 [SKF-97416],9,0,4,4,3,0,0,0,0,19,0,0,28,31,46,1,0,0,5,0
CCn1c(-c2nonc2N)nc2ccccc21 [SB-693162/GW549034],0,0,10,0,0,0,0,0,0,0,0,0,45,0,4,0,0,10,0,0
Cc1ccc(Oc2ccc(Nc3ncnc4cc[nH]c34)cc2C)cn1,13,16,3,22,16,26,0,0,5,7,26,28,53,100,24,29,0,26,0,7
CC(C)(C)c1ccc(C(=O)Nc2cn3cc(-c4ccccc4)ccc3n2)cc1,0,0,6,6,0,0,0,0,11,0,3,0,0,50,0,4,0,0,0,6
